# This is a sample that favours compounds with a hit; in the whole collection about 13% have one here.
# G9a inh: qHTS Assay for Inhibitors of Histone Lysine Methyltransferase G9a. 350,000 compounds, 8.8% hits. Potency, µM (titrated, usually from 102 µM), for inactives: at the top dose activity, negative = inhibition, hits mostly inhibitors. G9a H3K9 monomethylation, AlphaScreen, 2 h; further: potency means the concentration at half of the fitted maximal effect; on the % scale 0 is the no-effect control and ±100 the full control effect; nearly all actives have a fitted effect of over 75% in size
# Target sequence (Q96KQ7 913-1193 limits assumed): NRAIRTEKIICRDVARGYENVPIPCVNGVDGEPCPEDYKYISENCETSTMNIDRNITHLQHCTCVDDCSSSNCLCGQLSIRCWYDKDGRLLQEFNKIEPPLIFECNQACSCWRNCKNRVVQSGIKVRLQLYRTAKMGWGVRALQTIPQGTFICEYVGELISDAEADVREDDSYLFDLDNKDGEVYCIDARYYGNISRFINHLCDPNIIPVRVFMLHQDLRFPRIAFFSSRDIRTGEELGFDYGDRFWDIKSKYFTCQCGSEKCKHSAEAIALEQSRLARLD
#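 G9a (20 nM) was preincubated 15 min with compound, then reacted 2 h at room temperature with 500 nM biotin-H3K9 peptide and 20 µM SAM. Monomethyl-H3K9 detected by AlphaScreen using anti-H3K9me1 antibody.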
# Sfp inh: qHTS Assay for Inhibitors of Bacillus subtilis Sfp phosphopantetheinyl transferase (PPTase). 310,000 compounds, 3.5% hits. AID 1490, 2009. Potency, µM, inactives show largest response in the series, negative = inhibition, most hits filed as inhibitors. Biochemical Sfp PPTase activity, qHTS;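 further: the enzyme is Sfp with the accession as filed and its product quenches rhodamine fluorescence; potency means the concentration at half of the fitted maximal effect; 0% = enzyme reaction without inhibitor and -100% = no enzyme wells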
#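 Reaction rates are the 30-min fluorescence difference (ex 525, em 598 nm) in wells containing 15 nM Sfp, 5 uM rhodamine-CoA and 12.5 uM BHQ-2-YbbR at pH 7.6 with 10 mM MgCl2.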
# ALDH1A1 block: qHTS Assay for Inhibitors of Aldehyde Dehydrogenase 1 (ALDH1A1); AID 1030, 2008; Purified ALDH1A1, NADH fluorescence, propionaldehyde substrate; Potency, µM (doses to about 75.3 µM), for the others: at the highest dose activity, negative = inhibition, actives largely listed as inhibitors; 220,000 compounds, 7.3% hits; active means well fitted inhibition curve with a large enough effect, not every such curve was filed as active; inconclusive means small, poorly fitted or top-dose-only effect, or another doubt; inactive means no such curve, though single readings can be large or run the other way;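 further: potency means the concentration at half of the fitted maximal effect; plate controls were no enzyme wells and a reference inhibitor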
# Target sequence (P00352 whole entry, looked up): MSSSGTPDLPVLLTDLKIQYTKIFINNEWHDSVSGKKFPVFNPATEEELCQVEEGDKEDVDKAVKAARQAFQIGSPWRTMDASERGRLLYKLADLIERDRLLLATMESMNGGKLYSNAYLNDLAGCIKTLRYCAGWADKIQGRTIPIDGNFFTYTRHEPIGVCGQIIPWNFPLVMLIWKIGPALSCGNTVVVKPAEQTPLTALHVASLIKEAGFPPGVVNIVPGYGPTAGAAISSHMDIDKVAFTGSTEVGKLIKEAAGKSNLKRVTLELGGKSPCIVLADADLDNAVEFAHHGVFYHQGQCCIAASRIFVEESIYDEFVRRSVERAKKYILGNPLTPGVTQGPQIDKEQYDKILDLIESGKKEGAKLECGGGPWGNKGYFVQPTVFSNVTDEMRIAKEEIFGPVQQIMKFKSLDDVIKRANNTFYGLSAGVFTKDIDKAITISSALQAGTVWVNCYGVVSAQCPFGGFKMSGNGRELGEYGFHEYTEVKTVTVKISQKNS
# miR-21 reporter: qHTS Assay for Modulators of miRNAs and/orActivators of miR-21; HeLa miR-21 FLuc reporter, luciferase, 48 h; Potency, µM (doses to about 38.3 µM), inactives show at the top dose activity change, positive = activation, actives largely listed as activators; 340,000 tested, under 10 active; AID 2288, 2010;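 further: % of control where 0% means no effect; miR-21 action dims this reporter so a rising signal means less miR-21 action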
#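 Using DMEM plus 10% FBS, HeLa miR-21-FLuc cells are incubated with test compounds (final up to about 40uM) for 48 hours; firefly luciferase signal is then imaged following reagent-mediated lysis.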
# LMNA splice mod: qHTS Assay for Modulators of Lamin A Splicing; AID 1487, 2009; Potency, µM (series often up to 46.1 µM), without a hit: top-dose ratio change, negative = inhibition, usual class: inhibitors; 200,000 compounds, 0.01% hits; HeLa LMNA splicing GFP/RFP minigene ratio, 48 h; active means well fitted inhibition curve with a large enough effect in the signal ratio, with a control signal flat, not every such curve was filed as active; inconclusive means small, poorly fitted or top-dose-only effect, or effect the other way, or a change in a side signal; the % refers to the signal ratio; further: potency means the concentration at half of the fitted maximal effect; on the % scale 0 is the no-effect control and ±100 the full control effect
#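 Read-out is the ratio of GFP to DsRed2 object intensity, acquired by 488 nm laser-scanning cytometry on HeLa lamin A-EGFP minigene reporter cells. Compound incubation 48 hrs at 37 °C in Opti-MEM with 2% FBS; DMSO 0.5% final.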
# KDM4E inh: qHTS Assay for Inhibitors of Human Jumonji Domain Containing 2E (JMJD2E). Lysine-specific demethylase 4E (Homo sapiens), B2RXH2. 230,000 compounds, 1.6% hits. Potency, µM (series often up to 57.1 µM), inactives show top-dose activity change, negative = inhibition, most hits filed as inhibitors. JMJD2E catalytic domain, FDH-coupled NADH fluorescence (FDH is formaldehyde dehydrogenase);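 further: potency means the concentration at half of the fitted maximal effect; 0% = wells with enzyme and -100% = buffer wells without enzyme; nearly all actives have a fitted effect of over 50% in size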
# * hit, by the source's call; ? = inconclusive; / = no result given; ! = not confirmed by another sample; [ ] = dose if it differs, or a comment. Unless noted, the call rests on the fitted dose curve; in most records, active means well fitted curve in the direction sought with a large enough effect; inconclusive means small, poorly fitted or top-dose-only effect, or another doubt; inactive means no such curve, though single readings can be large; an effect the other way counts as inactive or inconclusive.
SMILES,G9a inh,Sfp inh,ALDH1A1 block,miR-21 reporter,LMNA splice mod,KDM4E inh
CCNC(=O)/C(C#N)=C/c1c(N2CCN(c3ccccc3)CC2)nc2c(C)cccn2c1=O,-13%[2.33 µM],16%,/,0%,/,/
O=C(/C=C/c1ccc(-c2ccccc2)o1)c1ccccc1,?,16µM*,12%,-60%,?,0%
Cc1[nH]c2c(ccc3cccnc32)c1C,-33%[12.7 µM],-29%,/,-19%,/,?
COc1ccc(CN2C(=O)c3cccnc3C2Nc2cc(Cl)ccc2OC)cc1 (stereo not drawn),?,2%,?,-3%,9%,14µM*
COc1ccc2c(c1)c1c(c(=O)n(CCc3ccccc3)c(=O)n1Cc1cccc(C)c1)n2C,3%[59 µM],/,/,10%,/,/
O=C1C2=C(CCCC2)C(=O)N1CNc1ccccc1,/,6%,9%,2%,?,51%
CCOC(=O)c1c(-c2ccc(C)cc2)csc1NC(=O)c1cc(-c2ccc(OC)cc2)on1,6%[59 µM],/,/,-2%,7%[46 µM],/
S=C(NCC1CCCO1)N1CCN(c2ccccc2)CC1 (stereo not drawn),19%,-6%,-5%,1%,/,8%
COc1ccc(NC(=S)NNC(=O)CNc2ccc(Cl)cc2)cc1,10µM*,79µM*,10µM*,1%,/,?
Cc1c(C)n(CC(O)CN2CCN(C)CC2)c2ccccc12 (stereo not drawn),?,2%,/,0%,/,/
CCC(=O)Nc1ccc(CC)cc1-c1nc2ccccc2n(CC(=O)Nc2ccccc2C)c1=O,-34%[59 µM],/,/,0%,/,/
Cc1ccc2nc3c(c(N)c2c1)CCN3C,8.9µM*,-16%,/,-2%,/,/
CCc1ccc(C2NC(c3ccc(CC)cc3)C([N+](=O)[O-])C(C)(C)C2[N+](=O)[O-])cc1 (stereo not drawn),-9%[59 µM],7%,-3%,-4%,-3%,-4%
COc1ccc(C(=O)Nc2ccc(N3CCCC3)cc2)cc1Br,40µM*,-2%,/,-34%,/,/
CC(=O)Nc1ccc(SC(C)C(=O)NC(N)=O)cc1 (stereo not drawn),40µM*,-6%,8%,-3%,9%,6%
C=CCNc1nc(-c2c(C)nc3ncccn23)cs1,5%[0.501 µM],2%,/,-1%,/,/
CCc1cccc(NC(=S)N(CCCOC(C)C)C2CCN(C(C)=O)CC2)c1,13%,10%,/,-3%,/,/
CC(C)(C)c1ccc(OCC(=O)N/N=C/C2CC=CCC2)cc1 (stereo not drawn),36%,?,32µM*,1%,/,70%
CCOC(=O)CNC1CC(=O)N(c2ccc(Br)cc2)C1=O (stereo not drawn),10µM*,-23%,/,-6%,/,/
CCN=C1S/C(=C/c2ccc(-c3ccc(F)cc3)o2)C(=O)N1CC,35µM*,56µM*,/,-9%,/,/
Cc1cc(=O)oc2cc(OC(=O)c3ccccc3)ccc12,?,-4%,?,1%,-13%[46 µM],?
CCOC(=O)c1cc(-c2ccc(F)cc2)n(CCC(=O)Nc2ccccc2OC)c1C,-43%[59 µM],/,/,12%,-4%[46 µM],/
COC(=O)[C@@]1(Cc2ccc(OC)cc2)[C@H]2c3cc(C(=O)N4CCCC4)n(CCc4ccc(O)c(OC)c4)c3C[C@H]2CN1C(=O)c1ccccc1,/,1%,0%,/,/,6%
COc1ccc(OCC(=O)NC(=S)Nc2ccc(S(=O)(=O)Nc3cc(OC)nc(OC)n3)cc2)cc1,-50%[59 µM],1%,?,-8%,-5%,7%
C=CCNC1=C(Cl)C(=O)c2ccccc2C1=O,40µM*,-10%,?,1%,?,1%
SMILES,G9a inh,Sfp inh,ALDH1A1 block,miR-21 reporter,LMNA splice mod,KDM4E inh
O=C(O)C1CSC(c2ccc(O)c([N+](=O)[O-])c2)N1 (stereo not drawn),45µM*,27%,9%,-1%,19%[46 µM],6%
COc1ccccc1CN(Cc1cc2cc3c(cc2[nH]c1=O)OCCO3)Cc1nnnn1Cc1ccco1,?,13µM*,?,-17%,?,?
Cn1cc(CCNC(=O)CC2C(=O)NCCN2CC(c2ccccc2)c2ccccc2)cn1 (stereo not drawn),13µM*,4%,/,-2%,/,-6%
Cc1cc2oc(=O)cc(CN3CCc4ccccc43)c2cc1Cl,-37%[59 µM],-9%,-5%,0%,4%,1%
C#CCOCCOCCOCCNc1nc(N2CCN(C(=O)[C@H]([C@@H](C)CC)n3cc([C@@H](N)CO)nn3)CC2)nc(N2CCN(C(=O)[C@H](Cc3cc4ccccc4[nH]3)n3cc([C@@H](N)C(C)CC)nn3)CC2)n1 (stereo partly drawn),?,50µM*,?,-2%,/,-2%
COC(=O)[C@H](CC(C)C)NC(=O)Nc1ccc(S(N)(=O)=O)cc1,1%,79µM*,/,-4%,/,0%
Clc1nc(CN2CCCCC2)nc2sc3c(c12)CCC3,?,-3%,-10%,1%,/,?
O=C(CN1CCN(S(=O)(=O)N2CCOCC2)CC1)Nc1ccc(Cl)c(Cl)c1,?,3%,/,5%,/,/
CC1(C)Cc2c(sc(NC(=O)C(=O)N3CCOCC3)c2C(N)=O)CO1,-7%,-13%,/,1%,/,/
Cc1ccc2c(c1)c1c3n2CCN=C3CCC1,18µM*,4%,-6%,-1%,6%,?
COc1ccc(-c2cc(C(C)=O)c(C)n2CCC(=O)Nc2cc(Cl)ccc2C)cc1,-4%[59 µM],/,/,5%,?,/
CCOc1ccccc1CNC(=O)Cn1ccc2cc(S(=O)(=O)N3CCCC3)ccc21,-6%,9%,/,9%,/,/
COc1ccccc1CN(C)C(C)C(=O)Nc1cccc(C(C)=O)c1 (stereo not drawn),-7%,20%,-9%,-2%,20%[46 µM],-4%
COc1ccccc1OCCNC1CCCC1,40µM*,2%,?,4%,-4%,1%
O=C(O)CCC(=O)Nc1ccc(N2CCCCCC2)cc1,0.89µM*,22µM*,11µM*,9%,2%,?
O=C(NCc1cccc(Cl)c1)c1c2c(nc3ccccc13)C(=O)N(C1CCCCC1)C2,0%[59 µM],/,/,1%,1%[46 µM],/
Cc1ccc(C(=O)NNC(=S)Nc2cccc3ccccc23)s1,35µM*,-2%,1%,-55%,0%,15%
COCCn1c(NC(=S)NC(=O)C23CC4CC(CC(C4)C2)C3)cc(=O)[nH]c1=O,7%[59 µM],-8%,/,-4%,/,-3%
CCCOC1CCCN(C(=O)c2ccc3oc(C(C)C)nc3c2)C1 (stereo not drawn),31%,11%,/,-40%,/,/
COC(=O)[C@@]1(Cc2ccc(OC)cc2)[C@H]2c3cc(C(=O)N4CCCC4)n(CCc4c[nH]c5cc(F)ccc45)c3C[C@H]2CN1C(=O)c1ccccc1,/,22%,-15%,/,/,?
Cc1ccc(C(=O)NC(=S)Nc2cccc3nsnc23)cc1,6.3µM*,14µM*,8%,-38%,3%,22%
